Some test systems named below: CSNK1G1; CSNK1G2; CSNK1G3; CSNK2A1; CSNK2A2; DAPK1; DAPK2; DAPK3; DDR1; DDR2; DMPK; DYRK1A.
Holding throughout (details): concentration: 1 μM, replicates: in singlicate; n = 1
For another test, the system named is T1, CTK.
T1 construct: gene MATK

A further test concerns T2, DCAMKL1.
T2 construct: gene DCLK1

In another test the test system is T3, DCAMKL2.
T3 construct: gene DCLK2

In another test the test system is T4, DCAMKL3.
T4 construct: gene DCLK3

The subject of another test is T5, DLK.
T5 construct: gene MAP3K12

A further test has as its system T6, DMPK2.
T6 construct: gene CDC42BPG

Another test has as its system T7, DRAK1.
T7 construct: gene STK17A

The test system of another test is T8, DRAK2.
T8 construct: gene STK17B
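Also: KINOMEscan kinase panel screen.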

Consider `CN(c1ccc(NC(=O)N2CCN(CCCN3CCOCC3)CC2)cc1)c1ccnc(Nc2ccc(CS(C)(=O)=O)cc2)n1.Cl` [GW830899], for which the “%Inh” value with CSNK1G1 turned out to be 19%; in the test on CSNK1G2, 6%; with CSNK1G3, 5%; in the test on CSNK2A1, 0%; in the test with CSNK2A2, 0%; in the test on CTK, 0%. Further, the “%Inh” value in the test on DAPK1 amounted to 4%; in the test with DAPK2, 0%; with DAPK3, 0%; with DCAMKL1 it was 0%; in the test with DCAMKL2 it was 0%; with DCAMKL3, 5%. Further, the “%Inh” value in the test with DDR1 came to 36%; in the test with DDR2, 54%; in the test on DLK it was 24%; in the test with DMPK2, 0%; with DMPK it was 0%; with DRAK1, 0%. For the same compound, the “%Inh” value in the test on DRAK2 is 13%; in the test on DYRK1A it was 0%.
On to `Nc1cccc(-c2ccc3c(N)n[nH]c3c2)c1` [GSK2193613], for which the “%Inh” value in the test on CSNK1G1 is on record as 13%; with CSNK1G2, 0%; in the test with CSNK1G3, 18%; in the test on CSNK2A1 it was 27%; in the test on CSNK2A2 it was 61%; in the test with CTK, 0%. For the same compound, the “%Inh” value with DAPK1 was 0%; with DAPK2, 6%; in the test with DAPK3, 4%; in the test on DCAMKL1, 13%; in the test on DCAMKL2, 0%; with DCAMKL3, 0%. Besides, the “%Inh” value was found to be 0% with DDR1; 0% in the test with DDR2; 43% in the test on DLK; 0% in the test with DMPK2; 33% with DMPK; 95.1% in the test on DRAK1. The entries for the “%Inh” value with DRAK2 and in the test with DYRK1A were 0% and 24%, respectively.
Take `Cc1nn2c(=O)cc(N3CCO[C@H](C)C3)nc2n1Cc1cccc(Cl)c1Cl` [GSK2373693]: the “%Inh” value with CSNK1G1 is 10%; with CSNK1G2, 0%; with CSNK1G3, 26%; in the test with CSNK2A1, 50%; in the test with CSNK2A2, 63%; in the test with CTK, 0%. Also, the “%Inh” value in the test on DAPK1 is recorded as 37%; with DAPK2 it was 54%; in the test on DAPK3 it was 94.7%; in the test with DCAMKL1, 0%; in the test on DCAMKL2, 6%; in the test with DCAMKL3, 34%. For the same compound, the “%Inh” value is on record as 18% with DDR1; 0% in the test on DDR2; 0% in the test with DLK; 0% with DMPK2; 1% with DMPK; 0% in the test with DRAK1. Further, the “%Inh” value worked out at 11% in the test on DRAK2 and 48% in the test with DYRK1A.
`Cc1ccc(-c2ccc3occ(-c4ccc(S(C)=O)cc4)c3c2)nn1` (stereo not shown): the “%Inh” value in the test on CSNK1G1 is 0%; with CSNK1G2, 0%; with CSNK1G3, 0%; in the test with CSNK2A1, 0%; with CSNK2A2 it was 10%; in the test on CTK, 0%. Further, the “%Inh” value with DAPK1 is 0%; in the test on DAPK2 it was 0%; in the test with DAPK3 it was 0%; in the test on DCAMKL1, 4%; in the test with DCAMKL2, 0%; in the test on DCAMKL3, 21%. The “%Inh” value in the test with DDR1 is 0%; with DDR2, 16%; in the test on DLK, 0%; in the test with DMPK2, 0%; in the test with DMPK, 8%; in the test with DRAK1, 10%. For the same compound, the figures for the “%Inh” value in the test with DRAK2 and in the test on DYRK1A were 22% and 0%, respectively.
As for `CC(C)c1nc(-c2ccc(F)c(NS(=O)(=O)c3c(F)cccc3F)c2)c(-c2ccnc(Nc3ccc(N4CCOCC4)nc3)n2)s1` [GSK1804250], the “%Inh” value in the test on CSNK1G1 is listed as 7%; in the test on CSNK1G2, 4%; in the test with CSNK1G3 it was 12%; in the test on CSNK2A1, 10%; with CSNK2A2, 0%; in the test on CTK, 30%. The “%Inh” value in the test on DAPK1 is recorded as 14%; in the test with DAPK2, 5%; in the test with DAPK3, 20%; in the test on DCAMKL1, 12%; with DCAMKL2, 0%; in the test with DCAMKL3, 30%. In addition, the “%Inh” value with DDR1 is given as 82%; with DDR2 it was 56%; in the test with DLK, 68%; in the test with DMPK2, 26%; in the test on DMPK, 6%; in the test with DRAK1 it was 15%. Moreover, the results for the “%Inh” value with DRAK2 and in the test with DYRK1A were 0% and 7%, respectively.
As for `Cc1ccc(C)c(NC(=O)Nc2ccc(C)c(-c3ccc(C(=O)Nc4ccncc4)cc3)c2)c1` [GSK1398473], the “%Inh” value in the test on CSNK1G1 is on record as 3%; with CSNK1G2, 15%; in the test on CSNK1G3, 32%; in the test on CSNK2A1, 15%; in the test with CSNK2A2, 0%; in the test with CTK it was 0%. The “%Inh” value is reported as 26% in the test on DAPK1; 0% with DAPK2; 2% in the test with DAPK3; 13% in the test on DCAMKL1; 0% with DCAMKL2; 13% in the test with DCAMKL3. Also, the “%Inh” value in the test with DDR1 is 99.8%; with DDR2, 72%; in the test on DLK, 0%; in the test on DMPK2, 1%; in the test with DMPK, 4%; with DRAK1 it was 0%. Further, the “%Inh” value worked out at 0% with DRAK2 and 36% with DYRK1A.
Consider `CC(C)c1nc(-c2cccc(NS(=O)(=O)c3c(F)cccc3F)c2)c(-c2ccnc(Nc3ccc(N4CCOCC4)nc3)n2)s1.Cl` [GSK1723980], for which the “%Inh” value is 2% with CSNK1G1; 0% in the test on CSNK1G2; 0% in the test with CSNK1G3; 2% in the test on CSNK2A1; 0% in the test on CSNK2A2; 37% in the test with CTK. Further, the “%Inh” value in the test on DAPK1 is listed as 3%; with DAPK2 it was 0%; with DAPK3, 0%; with DCAMKL1, 11%; with DCAMKL2 it was 13%; in the test with DCAMKL3, 10%. Also, the “%Inh” value in the test on DDR1 came to 94.9%; in the test on DDR2, 42%; in the test with DLK, 74%; in the test on DMPK2, 11%; in the test on DMPK it was 0%; in the test with DRAK1, 0%. The “%Inh” value in the test on DRAK2 turned out to be 0%; in the test with DYRK1A, 39%.
With `COc1cccc(-c2nc(-c3ccccc3)[nH]c2-c2ccncc2)c1` [SB-610250], the “%Inh” value in the test with CSNK1G1 is reported as 0%; with CSNK1G2, 0%; in the test on CSNK1G3, 22%; in the test on CSNK2A1, 0%; in the test with CSNK2A2 it was 0%; in the test with CTK it was 0%. Moreover, the “%Inh” value with DAPK1 turned out to be 0%; in the test on DAPK2, 0%; in the test with DAPK3, 19%; in the test with DCAMKL1 it was 14%; in the test with DCAMKL2 it was 22%; in the test on DCAMKL3, 14%. For the same compound, the “%Inh” value in the test with DDR1 worked out at 78%; with DDR2 it was 49%; with DLK, 16%; in the test with DMPK2, 68%; in the test on DMPK it was 0%; in the test with DRAK1 it was 0%. The “%Inh” value turned out to be 0% in the test with DRAK2 and 22% in the test on DYRK1A.

For the origin of these results see paper PMC5540273 (PLoS ONE, 2017).
